{
  "source": "PubChem BioAssay AID430",
  "about": "(Sanford-Burnham Center for Chemical Genomics, 2006)",
  "note": "In all, about 63,000 compounds went through this assay and about 1,100 (1.7%) were called active. Cut-off read from the data, not from the text of the source: active = cytotoxicity above about 50%; inactive = the rest. What follows is part of a selection rich in actives, with near analogues and random picks from the rest. Entries with a potency or affinity are not part of this list.",
  "data": [
    {"test": "HPDE-C7 pancreatic duct cell viability loss – fluorescence, HTS (AID 430);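 note: cells exposed to compound for 48 hours before viability readout; 0% = vehicle and 100% = reference cytotoxic drug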", "conditions": "HPDE-C7 pancreatic duct cells viability, at 10 µM, active compounds read high", "values": [
      {"smiles": "CC(C)c1ccc(OC(=O)NCCO)cc1", "cytotoxicity": "-0.9% (inactive)"},
      {"smiles": "Clc1ccccc1CNc1ncnc2nc[nH]c12", "cytotoxicity": "3.9% (inactive)"},
      {"smiles": "Cc1cc(=O)[nH]c(SCCOc2cccc(C(F)(F)F)c2)n1", "cytotoxicity": "-4.8% (inactive)"},
      {"smiles": "O=C(COC(=O)CSCC(=O)N1CCCCC1)NCc1ccc(F)cc1", "cytotoxicity": "-5.4% (inactive)"},
      {"smiles": "COc1ccc(C(=O)N(Cc2nc(-c3ccc(C)cc3)no2)C2CCCCC2)cc1OC", "cytotoxicity": "9.2% (inactive)"},
      {"smiles": "CC(=O)NC1CC2CCCC(C1)N2S(=O)(=O)c1ccccc1", "note": "(configuration not stated)", "cytotoxicity": "-17.7% (inactive)"},
      {"smiles": "Cc1cccc(NC(=O)C2CCCN(S(=O)(=O)c3cccc4cccnc34)C2)c1", "note": "(configuration not stated)", "cytotoxicity": "-12.3% (inactive)"},
      {"smiles": "C=CCn1c(SCC(=O)NCCOC)nc2scc(-c3ccco3)c2c1=O", "cytotoxicity": "-6.7% (inactive)"},
      {"smiles": "CC1(C)OC(=O)N(c2ccccn2)C1(C)O", "note": "(configuration not stated)", "cytotoxicity": "2.3% (inactive)"},
      {"smiles": "COc1ccc(OC)c(NC(=O)CN(c2ccc(C)cc2)S(=O)(=O)c2c(C)noc2C)c1", "cytotoxicity": "4.3% (inactive)"},
      {"smiles": "N#Cc1c(N)oc(-c2ccccc2)c1-c1ccccc1", "cytotoxicity": "-7.1% (inactive)"},
      {"smiles": "Cc1c(N=Cc2cc3c(cc2Cl)OCO3)c(=O)n(-c2ccccc2)n1C", "cytotoxicity": "-3.1% (inactive)"},
      {"smiles": "Cc1nc(SCc2cccc(F)c2)[nH]c(=O)c1C#N", "cytotoxicity": "-9.7% (inactive)"},
      {"smiles": "COc1cc([C@@H]2c3cc4c(cc3[C@H](O)[C@H]3COC(=O)[C@H]23)OCO4)cc(OC)c1OC", "cytotoxicity": "67.2% (active)"},
      {"smiles": "COc1ccc(NC(=O)N2CCCC(c3nc(-c4ccc(C(C)C)cc4)no3)C2)cc1", "note": "(configuration not stated)", "cytotoxicity": "56.3% (active)"},
      {"smiles": "COC(=O)c1c(NC(=O)c2ccoc2C)sc2c1CCC2", "cytotoxicity": "-21% (inactive)"},
      {"smiles": "CCN(CC)c1ccc(NC(=O)c2c(OC)cccc2OC)c(C)c1", "cytotoxicity": "0.4% (inactive)"},
      {"smiles": "Cc1ccc2c(C)nc(Nc3nc(CSc4nnnn4-c4ccccc4)cc(=O)[nH]3)nc2c1", "cytotoxicity": "51% (active)"},
      {"smiles": "CCOC(=O)C1=C(N)N(c2ccccc2Oc2ccccc2)C(=O)C1", "cytotoxicity": "3.7% (inactive)"},
      {"smiles": "CC(C)C(NC(=O)OCc1ccccc1)C(=O)NCC(=O)OC(C)(C)C", "note": "(configuration not stated)", "cytotoxicity": "5.4% (inactive)"},
      {"smiles": "COc1ccccc1C(=O)Nc1ccc2c(c1)nc(CCNC(C)=O)n2C", "cytotoxicity": "-7.3% (inactive)"},
      {"smiles": "CCCCOc1ccc(C(=O)NC)cc1", "cytotoxicity": "-5.6% (inactive)"},
      {"smiles": "Cc1cccc(-c2nnc3n2N=C(c2ccccc2Br)CS3)c1", "cytotoxicity": "15% (inactive)"},
      {"smiles": "Cc1ccc(CNC(=O)c2cn(C3CCCCC3)c(=O)c3c2c2ccccc2n3C)o1", "cytotoxicity": "-4% (inactive)"},
      {"smiles": "CC(C)Oc1ccccc1C1CC(=O)Nc2cc3c(cc21)OCO3", "note": "(configuration not stated)", "cytotoxicity": "39.1% (inactive)"},
      {"smiles": "OCc1nn2c(c1Br)NC(c1ccccc1)CC2C(F)(F)F", "note": "(configuration not stated)", "cytotoxicity": "-8.4% (inactive)"},
      {"smiles": "O=C(Nc1nc2ccccc2n1CCN1CCCCC1)c1ccco1", "cytotoxicity": "-1.1% (inactive)"}
    ]}
  ]
}
